# Reference: paper PMC8384837, “Expanding the binding specificity for RNA recognition by a PUF domain”
# Residue numbers refer to the chain shown, from its start.
# Assays:
# Experiment in all cases: yeast three-hybrid, YBZ-1, SC-Leu-His + 0.5 mM 3-AT, 4 days
# Conditions in all cases: tags: N-Gal4 AD-HA kept; label: inside an RPR1-promoter hybrid RNA with tandem MS2 sites; ssRNA
# PUM1 PUF domain R4-PFS = PUM1 PUF domain R4-PFS (Homo sapiens, UniProt Q14671 828-1176, N971P;H972F;Q975S)
# In short: (§1)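 A centromeric plasmid in strain YBZ-1 co-expressed Pumilio-1 PUF domain libraries, randomized at the three base-contacting residues of each repeat, with matching RNA elements; the strain carries a LexA–MS2 coat fusion and a HIS3 reporter. After four days on SC-Leu (input) or SC-Leu-His + 0.5 mM 3-AT (selection), the repeat regions were PCR-amplified and Illumina-sequenced. The interaction score is the log change in variant frequency from input to selection, using log2 and a pseudocount of 1 where absent.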
# PUM1 PUF domain R4-PWS = PUM1 PUF domain R4-PWS (Homo sapiens, UniProt Q14671 828-1176, N971P;H972W;Q975S)
# In short: as §1
# PUM1 PUF domain R4-VPT = PUM1 PUF domain R4-VPT (Homo sapiens, UniProt Q14671 828-1176, N971V;H972P;Q975T)
# In short: as §1
# PUM1 PUF domain R4-PHV = PUM1 PUF domain R4-PHV (Homo sapiens, UniProt Q14671 828-1176, N971P;Q975V)
# In short: as §1
# PUM1 PUF domain R3-SHG = PUM1 PUF domain R3-SHG (Homo sapiens, UniProt Q14671 828-1176, C935S;R936H;Q939G)
# In short: as §1
# PUM1 PUF domain R3-SPR = PUM1 PUF domain R3-SPR (Homo sapiens, UniProt Q14671 828-1176, C935S;R936P;Q939R)
# In short: as §1
# PUM1 PUF domain R3-SQE = PUM1 PUF domain R3-SQE (Homo sapiens, UniProt Q14671 828-1176, C935S;R936Q;Q939E)
# In short: as §1
# PUM1 PUF domain R5-SAS = PUM1 PUF domain R5-SAS (Homo sapiens, UniProt Q14671 828-1176, C1007S;R1008A;Q1011S)
# In short: as §1
# PUM1 PUF domain R1-KSR = PUM1 PUF domain R1-KSR (Homo sapiens, UniProt Q14671 828-1176, S863K;R864S;Q867R)
# In short: as §1
# PUM1 PUF domain R7-QFR = PUM1 PUF domain R7-QFR (Homo sapiens, UniProt Q14671 828-1176, S1079Q;N1080F;E1083R)
# In short: as §1
# PUM1 PUF domain R7-LNS = PUM1 PUF domain R7-LNS (Homo sapiens, UniProt Q14671 828-1176, S1079L;E1083S)
# In short: as §1
# PUM1 PUF domain R7-CRR = PUM1 PUF domain R7-CRR (Homo sapiens, UniProt Q14671 828-1176, S1079C;N1080R;E1083R)
# In short: as §1
# PUM1 PUF domain R7-RRR = PUM1 PUF domain R7-RRR (Homo sapiens, UniProt Q14671 828-1176, S1079R;N1080R;E1083R)
# In short: as §1
# PUM1 PUF domain R7-SRK = PUM1 PUF domain R7-SRK (Homo sapiens, UniProt Q14671 828-1176, N1080R;E1083K)
# In short: as §1
# PUM1 PUF domain R7-LSC = PUM1 PUF domain R7-LSC (Homo sapiens, UniProt Q14671 828-1176, S1079L;N1080S;E1083C)
# In short: as §1
# PUM1 PUF domain R5-NPI = PUM1 PUF domain R5-NPI (Homo sapiens, UniProt Q14671 828-1176, C1007N;R1008P;Q1011I)
# In short: as §1
# PUM1 PUF domain R6-SFG = biological target: T1, PUM1 PUF domain R6-SFG (Homo sapiens, UniProt Q14671 828-1176, N1043S;Y1044F;Q1047G)
# T1 sequence: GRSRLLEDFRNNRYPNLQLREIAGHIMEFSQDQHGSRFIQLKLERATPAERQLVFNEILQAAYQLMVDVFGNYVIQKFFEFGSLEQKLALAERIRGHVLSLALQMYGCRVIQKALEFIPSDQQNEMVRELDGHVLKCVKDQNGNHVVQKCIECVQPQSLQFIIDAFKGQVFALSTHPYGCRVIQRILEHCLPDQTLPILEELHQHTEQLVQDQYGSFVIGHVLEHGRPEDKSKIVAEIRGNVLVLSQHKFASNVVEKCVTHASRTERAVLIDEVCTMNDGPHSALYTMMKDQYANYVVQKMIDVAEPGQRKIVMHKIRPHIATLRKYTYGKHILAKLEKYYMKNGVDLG
# In short: as §1
# PUM1 PUF domain R8-SYW = PUM1 PUF domain R8-SYW (Homo sapiens, UniProt Q14671 828-1176, N1122S;Q1126W)
# In short: as §1
# PUM1 PUF domain R6-VFR = biological target: T2, PUM1 PUF domain R6-VFR (Homo sapiens, UniProt Q14671 828-1176, N1043V;Y1044F;Q1047R)
# T2 sequence: T1 sequence with S216V, G220R
# In short: as §1
# PUM1 PUF domain R3-DYI = PUM1 PUF domain R3-DYI (Homo sapiens, UniProt Q14671 828-1176, C935D;R936Y;Q939I)
# In short: as §1
sequence,measurement,setting,value
GGCUAGAACUAGUGGAUCCCCCGGCGCCCGGCGGCUCGAGCCCGGGUAAGUGUACAUAGUCUGCAUGCCGCCGGGCGCCAUGCCUGCAGGUCGACUCUAGAAAACAUG,binding signal,PUM1 PUF domain R4-PFS,5.13 log2 enrichment (interaction score)
same,binding signal,PUM1 PUF domain R4-PWS,4.61 log2 enrichment (interaction score)
same,binding signal,PUM1 PUF domain R4-VPT,0.61 log2 enrichment (interaction score)
same,binding signal,PUM1 PUF domain R4-PHV,4.96 log2 enrichment (interaction score)
GGCUAGAACUAGUGGAUCCCCCGGCGCCCGGCGGCUCGAGCCCGGGUAAGUGUAAUUAGUCUGCAUGCCGCCGGGCGCCAUGCCUGCAGGUCGACUCUAGAAAACAUG,binding signal,PUM1 PUF domain R3-SHG,0.72 log2 enrichment (interaction score)
same,binding signal,PUM1 PUF domain R3-SPR,3.06 log2 enrichment (interaction score)
GGCUAGAACUAGUGGAUCCCCCGGCGCCCGGCGGCUCGAGCCCGGGUAAGUGUAAGUAGUCUGCAUGCCGCCGGGCGCCAUGCCUGCAGGUCGACUCUAGAAAACAUG,binding signal,PUM1 PUF domain R3-SHG,2.83 log2 enrichment (interaction score)
same,binding signal,PUM1 PUF domain R3-SQE,3.11 log2 enrichment (interaction score)
same,binding signal,PUM1 PUF domain R3-SPR,1.77 log2 enrichment (interaction score)
GGCUAGAACUAGUGGAUCCCCCGGCGCCCGGCGGCUCGAGCCCGGGUAAGUGUGAAUAGUCUGCAUGCCGCCGGGCGCCAUGCCUGCAGGUCGACUCUAGAAAACAUG,binding signal,PUM1 PUF domain R5-SAS,5.82 log2 enrichment (interaction score)
GGCUAGAACUAGUGGAUCCCCCGGCGCCCGGCGGCUCGAGCCCGGGUAAGUGUAAAUCGUCUGCAUGCCGCCGGGCGCCAUGCCUGCAGGUCGACUCUAGAAAACAUG,binding signal,PUM1 PUF domain R1-KSR,5.1 log2 enrichment (interaction score)
GGCUAGAACUAGUGGAUCCCCCGGCGCCCGGCGGCUCGAGCCCGGGUAAGUGUAACUAGUCUGCAUGCCGCCGGGCGCCAUGCCUGCAGGUCGACUCUAGAAAACAUG,binding signal,PUM1 PUF domain R3-SPR,1.77 log2 enrichment (interaction score)
GGCUAGAACUAGUGGAUCCCCCGGCGCCCGGCGGCUCGAGCCCGGGUAAGUGUAAAUUGUCUGCAUGCCGCCGGGCGCCAUGCCUGCAGGUCGACUCUAGAAAACAUG,binding signal,PUM1 PUF domain R1-KSR,5.58 log2 enrichment (interaction score)
GGCUAGAACUAGUGGAUCCCCCGGCGCCCGGCGGCUCGAGCCCGGGUAAGUCUAAAUAGUCUGCAUGCCGCCGGGCGCCAUGCCUGCAGGUCGACUCUAGAAAACAUG,binding signal,PUM1 PUF domain R7-QFR,2.43 log2 enrichment (interaction score)
same,binding signal,PUM1 PUF domain R7-LNS,0.35 log2 enrichment (interaction score)
same,binding signal,PUM1 PUF domain R7-CRR,0.18 log2 enrichment (interaction score)
same,binding signal,PUM1 PUF domain R7-RRR,3.52 log2 enrichment (interaction score)
same,binding signal,PUM1 PUF domain R7-SRK,4.33 log2 enrichment (interaction score)
GGCUAGAACUAGUGGAUCCCCCGGCGCCCGGCGGCUCGAGCCCGGGUAAGUUUAAAUAGUCUGCAUGCCGCCGGGCGCCAUGCCUGCAGGUCGACUCUAGAAAACAUG,binding signal,PUM1 PUF domain R7-LNS,5.15 log2 enrichment (interaction score)
same,binding signal,PUM1 PUF domain R7-LSC,4.33 log2 enrichment (interaction score)
same,binding signal,PUM1 PUF domain R7-CRR,2.87 log2 enrichment (interaction score)
same,binding signal,PUM1 PUF domain R7-RRR,3.77 log2 enrichment (interaction score)
GGCUAGAACUAGUGGAUCCCCCGGCGCCCGGCGGCUCGAGCCCGGGUAAGUGUAUAUAGUCUGCAUGCCGCCGGGCGCCAUGCCUGCAGGUCGACUCUAGAAAACAUG,binding signal,PUM1 PUF domain R4-PFS,4.11 log2 enrichment (interaction score)
same,binding signal,PUM1 PUF domain R4-VPT,2.12 log2 enrichment (interaction score)
same,binding signal,PUM1 PUF domain R4-PHV,7.14 log2 enrichment (interaction score)
GGCUAGAACUAGUGGAUCCCCCGGCGCCCGGCGGCUCGAGCCCGGGUAAGUGUUAAUAGUCUGCAUGCCGCCGGGCGCCAUGCCUGCAGGUCGACUCUAGAAAACAUG,binding signal,PUM1 PUF domain R5-NPI,2.85 log2 enrichment (interaction score)
GGCUAGAACUAGUGGAUCCCCCGGCGCCCGGCGGCUCGAGCCCGGGUAAGUGUAAAUAGUCUGCAUGCCGCCGGGCGCCAUGCCUGCAGGUCGACUCUAGAAAACAUG,binding signal,PUM1 PUF domain R6-SFG,4.88 log2 enrichment (interaction score)
same,binding signal,PUM1 PUF domain R4-PWS,6.05 log2 enrichment (interaction score)
same,binding signal,PUM1 PUF domain R8-SYW,3.33 log2 enrichment (interaction score)
same,binding signal,PUM1 PUF domain R3-SHG,3.6 log2 enrichment (interaction score)
same,binding signal,PUM1 PUF domain R6-VFR,4.2 log2 enrichment (interaction score)
same,binding signal,PUM1 PUF domain R4-PHV,4.46 log2 enrichment (interaction score)
same,binding signal,PUM1 PUF domain R3-DYI,5.38 log2 enrichment (interaction score)
same,binding signal,PUM1 PUF domain R3-SPR,0.25 log2 enrichment (interaction score)
GGCUAGAACUAGUGGAUCCCCCGGCGCCCGGCGGCUCGAGCCCGGGUAAGUGCAAAUAGUCUGCAUGCCGCCGGGCGCCAUGCCUGCAGGUCGACUCUAGAAAACAUG,binding signal,PUM1 PUF domain R6-VFR,1.27 log2 enrichment (interaction score)
